Screens: PubChem BioAssay, National Center for Advancing Translational Sciences (NCATS)
Rows were chosen to be rich in hits. Some 8% of all compounds tested hit in one or more screens of this group.
HCV inhibitor: qHTS Assay for Inhibitors of Hepatitis C Virus (HCV); AID 651820, 2012; Potency, µM (titrated, usually from 41.8 µM), for the others: top-dose activity change, negative = inhibition, usual class: inhibitors; Huh7.5.1 HCVcc-Cre infection, luciferase reporter, 44 h; actives 3.4% (n = 340,000); active = well fitted inhibition curve with a large enough effect; inconclusive = small, poorly fitted or top-dose-only effect, or another doubt; inactive = no such curve, though single readings can be large or run the other way; also: potency is read from the fitted curve at half-maximal effect; % is scaled to controls: 0 for no effect and ±100 for the full control effect
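Cells seeded at 1,000/well and cultured 4 h, then compounds added followed by HCVcc-Cre virus (~0.5 moi). After 44 h further culture, luciferase substrate was added, plates held 15 min at room temperature, and luminescence read for 15 sec.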
SARS PLP yeast: qHTS of Yeast-based Assay for SARS-CoV PLP. S. cerevisiae expressing SARS-CoV PLpro, growth rescue. Potency, µM (top dose mostly 32.9 µM), inactives show at the top dose activity, positive = growth rescue, usual class: activators. actives 0.19% (n = 330,000). AID 485353, 2010; calls by dose curve; also: potency is read from the fitted curve at half-maximal effect; 0% is about no effect; nearly all actives have a fitted effect of over 55% in size
LASV entry inh: qHTS for Inhibitors of binding or entry into cells for Lassa Virus; Lassa virus pseudotype entry inhibition, cell reporter; Potency, µM (top dose mostly 37.9 µM), for inactives: at the highest dose activity change, negative = inhibition, hits mostly inhibitors; actives 1.2% (n = 300,000); calls by dose curve; tested in HEK293 cells; also: potency is read from the fitted curve at half-maximal effect; % is scaled to controls: 0 for no effect and ±100 for the full control effect; nearly all actives have a fitted effect of over 50% in size
FMDV antiviral: High Throughput Screening for Foot and Mouth Disease Virus Antivirals | FMDV antiviral cell-based qHTS | Potency, µM (top dose mostly 57.9 µM), without a hit: top-dose activity change, negative = inhibition, hits mostly inhibitors | actives 1.2% (n = 410,000); calls by dose curve; tested in HEK293T cells; also: read-out not given here; potency is read from the fitted curve at half-maximal effect; % is scaled to controls: 0 for no effect and ±100 for the full control effect; nearly all actives have a fitted effect of over 45% in size
HCMV inh: qHTS Assay for inhibitors of the human cytomegalovirus (HCMV); activity change, negative = inhibition, % at 57.5 µM; HFF cells, HCMV-luciferase reporter, 72 h; stronger effect = lower value; AID 1259415, 2018; actives 4.5% (n = 410,000); in the data active = activity change below about -60%; inconclusive = no clear call, values can overlap the other calls; inactive = above about -39%; also: % is scaled to controls: 0 for no effect and ±100 for the full control effect
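Two-dose cell screen: HFF monolayers treated with compounds and infected with luciferase-expressing HCMV at 1 PFU/cell, 72 h at 37C, then lysed for luciferase measurement.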
MARV entry inh: qHTS for inhibitors of binding or entry into cells for Marburg Virus; Marburg virus pseudotyped entry inhibition, cell reporter; Potency, µM (highest dose often 37.8 µM), without a hit: at the highest dose activity change, negative = inhibition, actives largely listed as inhibitors; actives 1.8% (n = 300,000); AID 540276, 2011; calls by dose curve; tested in HEK293 cells; also: potency is read from the fitted curve at half-maximal effect; % is scaled to controls: 0 for no effect and ±100 for the full control effect
Numbers without * were called inactive; ? = inconclusive; nt = not tested or not shown; ! = a repeat was not active; [ ] = another dose, or the depositor's remark.

SMILES | HCV inhibitor | SARS PLP yeast | LASV entry inh | FMDV antiviral | HCMV inh | MARV entry inh
CCn1c(C(=O)N2CCC(C(=O)NCCc3ccc(OC)cc3OC)CC2)cc2sccc21 | nt | nt | nt | ? | -19 | ?
CCOc1ccccc1CNC(=O)c1cc2c(=O)n(Cc3ccccc3)ccc2nc1C | nt | nt | ? | ? | -23 | nt
Cc1ccc(-c2[nH]ncc2C(=O)c2cccc(F)c2)c(O)c1 | ? | 1% | 4% | -2% | -75* | -3%
Cc1ccc(C)c(N2CCN(C(=O)C(C)n3c(C)c4cnn(-c5ccccc5)c(=O)c4c3C)CC2)c1 (stereo not drawn) | nt | nt | 10%[46.1 µM] | 0% | -11 | 19%[46.1 µM]
CCN1CCN(C(=O)c2cnn(-c3cccc(Cl)c3)c2C2CCN(C(=O)OC(C)(C)C)CC2)CC1 | nt | nt | 7.1µM* | -13% | 8 | nt
O=C(NC12CC3CC(CC(C3)C1)C2)N1CCN(c2ccccc2)CC1 | -3% | -5% | 0%[46.1 µM] | 6% | -3 | -9%[46.1 µM]
O=C(Cc1cccc2ccccc12)N/N=C/c1ccc(Sc2nc3ccccc3s2)o1 | 10µM* | 9% | -24% | -19% | -31 | ?
CCc1nnc2c(Nc3cc(OC)c(Cl)cc3OC)nc3ccccc3n12 | nt | nt | 20%[46.1 µM] | -4% | 47 | -7%[46.1 µM]
CN(C)CCNc1c2c(nc3ccccc13)CCC2 | ? | 2% | nt | -8% | -36 | nt
Fc1ccccc1Nc1nc(N2CCOCC2)nc(N2CCOCC2)n1 | ? | 4% | nt | -27% | 19 | nt
CCc1cccc(NC(=O)C(NS(=O)(=O)c2ccc3nc(C)sc3c2)C(C)C)c1 (stereo not drawn) | nt | nt | 25%[46.1 µM] | -6% | -6 | -28%[46.1 µM]
COc1ccc(N(C)C(=O)c2ccc3nc(-c4ccccc4)c(-c4ccccc4)nc3c2)cc1 | 11µM* | -3% | ? | ? | 8 | ?
O=C(Nc1ccccc1Cl)N[C@H]1CC[C@@]23CCCN2C(=O)CCC[C@H]3C1Cc1ccccc1 (stereo partly drawn) | nt | nt | nt | nt | -12 | nt
Cc1cc(N2CCN(C(=O)c3ccco3)CC2)n2nc(C)c(-c3ccccc3)c2n1 | 3.5µM*! | -3% | -8% | ? | -22 | -19%
CC(=O)Nc1cccc(Nc2nc(-c3ccccc3)nc3ccccc23)c1 | 6.3µM* | -5% | 1%[46.1 µM] | ? | 42 | ?
COc1ccc(N(CC(=O)NCc2ccccc2Cl)S(=O)(=O)c2c(C)nn(C)c2C)cc1 | nt | nt | -16%[46.1 µM] | 16% | -5 | 0%[46.1 µM]
CC(=O)CCC1C2C(O)C(C(C)C)C(OC(=O)/C=C/c3ccccc3)CC12C (stereo not drawn) | -16% | 1% | nt | ? | 1 | nt
c1ccc(CCNc2ncnc3scc(C4COc5ccccc5O4)c23)cc1 (stereo not drawn) | 13µM* | -6% | -27% | 28µM* | -84* | -9%
OCCC1CN(Cc2cnc(-c3ccccc3)s2)CCN1C1CCCC1 (stereo not drawn) | ? | 0% | 0% | -27% | -66* | ?
COCCNC(=O)C1CCN(S(=O)(=O)c2ccc3c(c2)CCCN3C(C)=O)CC1 | nt | nt | -1%[46.1 µM] | -12% | 4 | nt
Cc1ccc(NS(=O)(=O)c2ccc3c(c2)oc(=O)n3C)cc1F | -3% | 1% | nt | 1% | ? | nt
O=C(c1ccco1)N1CCN(C(=O)c2cc(-c3ccccc3)nc3ccccc23)CC1 | -4% | -3% | ? | 8% | 69 | ?
Cc1ccc(O)c(/C=N/NC(=O)Cc2ccc(Cl)cc2)c1 | ? | 3% | nt | -5% | -99* | nt
COc1ccc(CN(C)S(=O)(=O)c2nnc(NC(=O)C(C)C)s2)cc1OC | nt | nt | -1%[46.1 µM] | ? | 0 | nt
CCOC(=O)c1c(-c2ccco2)csc1NC(=O)CSc1nnc(N)s1 | 11µM* | ? | 18% | -11% | -11 | -15%
SMILES | HCV inhibitor | SARS PLP yeast | LASV entry inh | FMDV antiviral | HCMV inh | MARV entry inh
COc1ccc(NS(=O)(=O)c2cccc(C(=O)O)c2)cc1 | -4% | 3% | -1% | nt | 9 | 10%
CCn1c(CC(=O)Nc2ccc(Cl)c(Cl)c2)nnc1SCc1ccc(C)cc1 | -10% | 6% | 1% | -17% | -24 | 4%
Cc1ccc(C)c(-n2c(-c3ccc(Br)cc3)csc2=NC(=O)c2ccccc2F)c1 | 3.2µM* | -3% | ? | -22% | -27 | 1.3µM*
Cc1ccc(NC(=O)[C@H](NC(=O)[C@@H]2Cc3ccccc3CN2)c2ccccc2)cc1 | 1% | -5% | nt | 4% | nt | nt
COc1ccc2c(c1)CCc1c(C(=O)Nc3c(C)nn(Cc4c(Cl)cccc4Cl)c3C)noc1-2 | nt | nt | 17%[46.1 µM] | -14% | -92* | -21%[46.1 µM]
COC(=O)c1sccc1S(=O)(=O)N1CCN(c2cccc(C)c2C)CC1 | nt | nt | ? | -24% | 0 | nt
Cn1c(=O)c(C(=O)c2ccccc2)nc2ccccc21 | 26% | -5% | 18% | 5% | -4 | -6%
COc1ccccc1/C=C/C=N/NC(=O)Cc1cccs1 | ? | 7% | 0.12µM* | 46% | 21 | ?
Cc1ncc(N=Nc2ccccc2)c(-c2ccccc2)n1 | 10µM* | 3% | -3% | -25% | -4 | 2%
CCCNC[C@H](O)COc1ccccc1C(=O)CCc1ccccc1 | nt | nt | nt | nt | nt | 7.1µM*
CC(=O)N1CCCc2ccc(NS(=O)(=O)c3ccc(C)c(C)c3)cc21 | ? | 6% | ? | -7% | -34 | -17%[46.1 µM]
O=C1/C(=C\c2ccccc2)CN(C(=O)CCN2CCCCC2)C/C1=C/c1ccccc1 | ? | nt | ? | 7.9µM* | -100* | 1µM*
COc1ccc(CNC(=O)Cn2c(=O)oc3cc(S(=O)(=O)N4CCCCCC4)ccc32)cc1 | nt | nt | ? | -5% | ? | nt
Cn1nc(C(=O)NCc2ccc(Cl)cc2)c2c1-c1ccccc1S(=O)(=O)C2 | -3% | -1% | 2%[46.1 µM] | -20% | -82* | nt
COCCCN1C(=O)c2ccc(C(=O)Nc3ccc(C)cc3C)cc2C1=O | -1% | 0% | nt | 14% | -92* | nt
CCOc1ncccc1C(=O)Nc1cc(C(F)(F)F)ccc1N1CCOCC1 | -27% | -2% | nt | -17% | -67* | nt
CC(C)c1ccc(C2c3c(-c4ccccc4O)n[nH]c3C(=O)N2Cc2ccncc2)cc1 (stereo not drawn) | nt | nt | ? | -22% | -79* | ?
CC(=O)OC1(C)CC(C)C(=O)C(C(O)CC2CC(=O)NC(=O)C2)C1 (stereo not drawn) | 0.5µM* | nt | nt | ? | -105* | nt
